Measurements taken from PubChem BioAssay (NCI).
The panel holds about 79,000 compounds, 15% with a hit somewhere; the sample as a whole holds those more often. Active and inactive are the calls of the source. No stated cut-off is given here; in the data, active means growth inhibition above about 70%; inactive means the rest.

What was measured:
[1] = NCI Yeast Anticancer Drug Screen. Data for the rad52 strain (AID 147);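 further: 0% = growth of vehicle-treated control cultures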; conditions: S. cerevisiae rad52 mutant growth inhibition, active compounds read high
Method in brief: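 Here a repair-compromised yeast strain receives each compound; its growth is then quantified and normalised to vehicle-only controls.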

[2] = NCI Yeast Anticancer Drug Screen. Data for the wt1 strain (AID 149);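 further: 0% = growth of vehicle-treated wt1 cultures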; conditions: S. cerevisiae wt1 strain (SPY 50644) growth inhibition, active compounds read high
Method in brief: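 The wt1 strain was treated with compounds, and growth was compared with vehicle-treated cultures to give inhibition.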

[3] = NCI Yeast Anticancer Drug Screen. Data for the rad50EPP+ strain (AID 151);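 further: 0% = growth of vehicle-treated control cultures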; conditions: S. cerevisiae rad50 mutant strain, active compounds read high
Method in brief: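 Read-out is yeast growth inhibition relative to vehicle; cells used were the rad50EPP+ strain.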

[4] = NCI Yeast Anticancer Drug Screen. Data for the mgt1 strain (AID 153); conditions: S. cerevisiae mgt1 mutant growth inhibition, active compounds read high
Method in brief: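 Measured: inhibition of mgt1 yeast growth by compound, normalized to vehicle-treated cultures.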

[5] = NCI Yeast Anticancer Drug Screen. Data for the rad50 strain (AID 155);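 further: 0% = growth of vehicle-only cultures of the same strain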; conditions: S. cerevisiae rad50 strain growth inhibition, active compounds read high
Method in brief: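 Cells are treated with compound, grown, and their growth is then scored against vehicle-only cultures of the same repair-deficient yeast strain.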

[6] = NCI Yeast Anticancer Drug Screen. Data for the mec2-1 strain (AID 157); conditions: S. cerevisiae mec2-1 strain, active compounds read high
Method in brief: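 Using mec2-1 yeast: add compound, measure growth, express inhibition versus vehicle-treated cultures.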

[7] = NCI Yeast Anticancer Drug Screen. Data for the rad14 strain (AID 159);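 further: 0% = growth of vehicle-treated control cultures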; conditions: S. cerevisiae rad14 strain growth inhibition, active compounds read high
Method in brief: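 Readout: yeast growth inhibition, referenced to vehicle-only cultures. Strain bears a defined alteration in DNA damage repair.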

[8] = NCI Yeast Anticancer Drug Screen. Data for the sgs1 mgt1 strain (AID 161);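 further: 0% = growth of cultures given vehicle only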; conditions: S. cerevisiae sgs1 mgt1 strain, active compounds read high
Method in brief: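 Percent growth inhibition was derived by comparing compound-exposed mutant yeast with vehicle-exposed cultures. The strain carries alterations in DNA damage repair.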

[9] = NCI Yeast Anticancer Drug Screen. Data for the CLN2oe strain (AID 163);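 further: 0% = growth of vehicle-only control cultures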; conditions: S. cerevisiae CLN2oe strain, active compounds read high
Method in brief: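 Whole-cell yeast growth assay. A strain engineered for altered cell-cycle control received compound, and inhibition relative to vehicle-treated cultures was recorded.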

[10] = NCI Yeast Anticancer Drug Screen. Data for the cln2 rad14 strain (AID 165);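 further: 0% = growth equal to vehicle treated cultures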; conditions: S. cerevisiae cln2 rad14 strain, active compounds read high
Method in brief: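 Yeast strain cln2 rad14, bearing defects in cell cycle control and DNA repair, serves as the test system; values reflect growth inhibition compared with vehicle.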

[11] = NCI Yeast Anticancer Drug Screen. Data for the bub3 strain (AID 167); conditions: S. cerevisiae bub3 mutant strain, active compounds read high
Method in brief: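 Part of a panel of yeast mutants defective in DNA damage repair or cell cycle regulation. Each strain is grown with compound, and inhibition is calculated relative to solvent-treated cultures.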

[12] = NCI Yeast Anticancer Drug Screen. Data for the wt2 strain (AID 169);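 further: 0% = growth of vehicle-treated yeast cultures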; conditions: S. cerevisiae wt2 strain growth inhibition, active compounds read high
Method in brief: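 Treated yeast vs. vehicle-treated yeast: growth inhibition determined.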

[13] = NCI Yeast Anticancer Drug Screen. Data for the mlh1 strain (AID 171);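 further: 0% = growth of vehicle-treated control cultures of the same strain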; conditions: S. cerevisiae mlh1 strain growth inhibition, active compounds read high
Method in brief: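 A yeast strain with a defined genetic lesion serves as the test organism. Cultures receive compound or vehicle, and growth is measured.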

[14] = NCI Yeast Anticancer Drug Screen. Data for the sgs1 strain (AID 173);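 further: 0% = growth of vehicle-only control cultures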; conditions: S. cerevisiae sgs1 mutant, active compounds read high
Method in brief: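 A genetically defined yeast mutant is incubated with the test compound, and its growth is compared to that of the same strain given vehicle.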

[15] = NCI Yeast Anticancer Drug Screen. Data for the mlh1 rad18 strain (AID 175); conditions: S. cerevisiae mlh1 rad18 strain growth inhibition, active compounds read high
Method in brief: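 Steps: expose repair-defective yeast to compound; measure growth; express inhibition against vehicle-treated controls.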

[16] = NCI Yeast Anticancer Drug Screen. Data for the rad18 strain (AID 177); conditions: S. cerevisiae rad18 mutant growth inhibition, active compounds read high
Method in brief: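 Measured value is growth inhibition of a yeast strain bearing a DNA repair alteration, referenced to vehicle-treated cells.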

[17] = at 5.0 µM (retest, dose inferred, filed as 0.5)
[18] = at 50.0 µM (retest, dose inferred, filed as 5.0)

Measured: growth inhibition

CC(O)=NC(Cc1ccc2ccccc2c1)C(O)=NC(Cc1ccc(Cl)cc1)C(O)=NC(Cc1c[nH]c2ccccc12)C(O)=NC(CO)C(O)=NC(Cc1ccc(O)cc1)C(O)=NC(CCCN=C(N)N)C(O)=NC(CC(C)C)C(O)=NC(CCCN=C(N)N)C(=O)N1CCCC1C(O)=NC(C)C(=N)O (stereo unspecified)
active: [15]; [18] 70%
inactive: [1]; at 1.2 µM -7% | [1]; at 3.7 µM -8% | [1]; at 11.0 µM -4% | [1]; at 33.0 µM 4% | [1]; at 100.0 µM 16% | [2]; at 1.2 µM -2% | [2]; at 3.7 µM -4% | [2]; at 11.0 µM -5% | [2]; at 33.0 µM -3% | [2]; at 100.0 µM -1% | [3]; at 1.2 µM -4% | [3]; at 3.7 µM 2% | [3]; at 11.0 µM 11% | [3]; at 33.0 µM 16% | [3]; at 100.0 µM 11% | [4]; at 1.2 µM -3% | [4]; at 3.7 µM -2% | [4]; at 11.0 µM -4% | [4]; at 33.0 µM -5% | [4]; at 100.0 µM 6% | [5]; at 1.2 µM -5% | [5]; at 3.7 µM -2% | [5]; [17] -9% | [5]; at 11.0 µM 1% | [5]; at 33.0 µM 3% | [5]; [18] 16% | [5]; at 50.0 µM 18.1% | [5]; at 100.0 µM 25% | [6]; at 1.2 µM -2% | [6]; at 3.7 µM -3% | [6]; [17] -14% | [6]; at 11.0 µM -4% | [6]; at 33.0 µM -2% | [6]; [18] -6% | [6]; at 50.0 µM 1.1% | [6]; at 100.0 µM 3% | [7]; at 1.2 µM -5% | [7]; at 3.7 µM 1% | [7]; at 11.0 µM 4% | [7]; at 33.0 µM 7% | [7]; at 100.0 µM 24% | [8]; [17] 2% | [8]; [18] 20% | [8]; at 50.0 µM 3% | [9]; at 1.2 µM -4% | [9]; at 3.7 µM 0% | [9]; at 11.0 µM 3% | [9]; at 33.0 µM 19% | [9]; at 100.0 µM 32% | [10]; [17] -5% | [10]; [18] 18% | [10]; at 50.0 µM 12.2% | [11]; at 1.2 µM -2% | [11]; at 3.7 µM -1% | [11]; [17] 39% | [11]; at 11.0 µM -4% | [11]; at 33.0 µM -1% | [11]; [18] 32% | [11]; at 50.0 µM 19.9% | [11]; at 100.0 µM 1% | [12]; at 1.2 µM -9% | [12]; at 3.7 µM -10% | [12]; at 11.0 µM -2% | [12]; at 33.0 µM 11% | [12]; at 100.0 µM 2% | [13]; at 1.2 µM -7% | [13]; at 3.7 µM -4% | [13]; at 11.0 µM -3% | [13]; at 33.0 µM 3% | [13]; at 100.0 µM 17% | [14]; at 1.2 µM -21% | [14]; at 3.7 µM -18% | [14]; at 11.0 µM -17% | [14]; at 33.0 µM 3% | [14]; at 100.0 µM 44% | [15]; [17] 52% | [15]; at 50.0 µM 58.4% | [16]; at 1.2 µM -6% | [16]; at 3.7 µM -6% | [16]; at 11.0 µM -3% | [16]; at 33.0 µM 1% | [16]; at 100.0 µM 35%

CC(C)(C)C1=CC(=CC=C2C=CN(CCCCCCCCCCCO)C=C2)C=C(C(C)(C)C)C1=O
active: [1]; at 3.7 µM 95% | [1]; at 11.0 µM 99% | [1]; at 33.0 µM 98% | [1]; at 100.0 µM 98% | [2]; at 11.0 µM 99% | [2]; at 33.0 µM 99% | [2]; at 100.0 µM 99% | [3]; at 33.0 µM 82% | [3]; at 100.0 µM 95% | [4]; at 11.0 µM 99% | [4]; at 33.0 µM 100% | [4]; at 100.0 µM 99% | [5]; [17] 86% | [5]; at 11.0 µM 99% | [5]; at 33.0 µM 98% | [5]; [18] 95% | [5]; at 50.0 µM 99.2% | [5]; at 100.0 µM 98% | [6]; at 3.7 µM 99% | [6]; [17] 99% | [6]; at 11.0 µM 99% | [6]; at 33.0 µM 99% | [6]; [18] 99% | [6]; at 50.0 µM 98.7% | [6]; at 100.0 µM 98% | [7]; at 11.0 µM 99% | [7]; at 33.0 µM 99% | [7]; at 100.0 µM 98% | [8]; [17] 99% | [8]; [18] 89% | [8]; at 50.0 µM 99.3% | [9]; at 11.0 µM 99% | [9]; at 33.0 µM 98% | [9]; at 100.0 µM 97% | [10]; [17] 99% | [10]; [18] 99% | [10]; at 50.0 µM 99.2% | [11]; [17] 94% | [11]; at 11.0 µM 98% | [11]; at 33.0 µM 98% | [11]; [18] 99% | [11]; at 50.0 µM 99% | [11]; at 100.0 µM 96% | [12]; at 11.0 µM 99% | [12]; at 33.0 µM 99% | [12]; at 100.0 µM 98% | [13]; at 11.0 µM 99% | [13]; at 33.0 µM 99% | [13]; at 100.0 µM 98% | [14]; at 3.7 µM 84% | [14]; at 11.0 µM 99% | [14]; at 33.0 µM 99% | [14]; at 100.0 µM 98% | [15]; [17] 98% | [15]; [18] 99% | [15]; at 50.0 µM 99.5% | [16]; at 11.0 µM 99% | [16]; at 33.0 µM 98% | [16]; at 100.0 µM 97%
inactive: [1]; at 1.2 µM -1% | [2]; at 1.2 µM -6% | [2]; at 3.7 µM 46% | [3]; at 1.2 µM -3% | [3]; at 3.7 µM -3% | [3]; at 11.0 µM -2% | [4]; at 1.2 µM -4% | [4]; at 3.7 µM -4% | [5]; at 1.2 µM -3% | [5]; at 3.7 µM 48% | [6]; at 1.2 µM -3% | [7]; at 1.2 µM -4% | [7]; at 3.7 µM 23% | [9]; at 1.2 µM -8% | [9]; at 3.7 µM 10% | [11]; at 1.2 µM -2% | [11]; at 3.7 µM 57% | [12]; at 1.2 µM -4% | [12]; at 3.7 µM 4% | [13]; at 1.2 µM -3% | [13]; at 3.7 µM 0% | [14]; at 1.2 µM -3% | [16]; at 1.2 µM -4% | [16]; at 3.7 µM 68%
